High-throughput results: PubChem, several laboratories
Shown are actives, neighbours in structure and some others; about 4.7% of the full set was active somewhere.
tim10-1 inh: inhibits growth of tim10-1 mutant yeast | S. cerevisiae tim10-1 ts strain growth, BacTiter-Glo, 24 h | inhibition, % at 20 µM | 330,000 tested, 2.2% active | AID 463190;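 active = inhibition of at least 40%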;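 note: mutant grown at 25 °C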
SKKanGAS inh: SKKanGAS growth inhibition; inhibition, % at 7.5 µM; 300,000 tested, 1.3% active; S. pyogenes SKKanGAS, kanamycin growth, BacTiter-Glo, 6 h;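 active = mean replicate score, as percent of positive control median, at least 50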;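 note: strain carries kanamycin resistance gene driven by streptokinase promoter and grows in 40 µg/ml kanamycin; loss of luminescence reflects streptokinase promoter inhibition or plain growth inhibition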
tim23-1 inh: growth inhibitors of tim23-1 mutant yeast. S. cerevisiae tim23-1 growth, BacTiter-Glo luminescence, 24 h. inhibition, % at 20 µM. 330,000 tested, 1.3% active. AID 463212;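 active = growth inhibition of the mutant yeast at or above 50%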;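 note: temperature-sensitive mutant grown at 25 °C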
PfHsp90 yeast 2: growth inhibition of yeast expressing Plasmodium Hsp90. S. cerevisiae expressing PfHsp90, BacTiter-Glo ATP, 48 h; yeast lacking PDR1 and PDR3 efflux regulators. inhibition, % at 9.4 µM. 310,000 tested, 0.32% active;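 active = every replicate shows inhibition above about 80%, whatever the replicate mean, limit read from the data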
TIM10 inh: TIM10 yeast growth inhibition; inhibition, % at 10 µM; AID 463195; 330,000 tested, 1.4% active; S. cerevisiae TIM10 strain growth, BacTiter-Glo luminescence, 24 h;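 active = inhibition of 40% or more at the single tested concentration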;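 note: wild-type TIM10 isogenic control strain grown at permissive 25 °C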
EBI2 block: EBI2 (human) antagonism; P32249; EBI2 beta-arrestin recruitment, luminescence, 7a,25-OHC stimulated; inhibition, % at 5 µM; 360,000 tested, 0.81% active; in the data active = inhibition above about 38%;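 note: enzyme fragment complementation signal reports receptor beta-arrestin coupling in cells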
Target sequence (P32249 whole entry, looked up, the tested form may be a part): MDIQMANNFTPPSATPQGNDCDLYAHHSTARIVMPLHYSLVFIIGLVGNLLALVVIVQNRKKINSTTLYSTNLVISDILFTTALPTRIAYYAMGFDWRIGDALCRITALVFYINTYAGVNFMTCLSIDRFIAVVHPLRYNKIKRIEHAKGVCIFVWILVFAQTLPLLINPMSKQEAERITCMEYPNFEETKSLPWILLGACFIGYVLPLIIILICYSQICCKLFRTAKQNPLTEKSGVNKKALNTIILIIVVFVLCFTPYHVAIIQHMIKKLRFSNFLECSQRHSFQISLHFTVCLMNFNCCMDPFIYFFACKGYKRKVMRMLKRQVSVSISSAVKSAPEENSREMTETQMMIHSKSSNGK
Numbers stand for hits; 0 = inactive; ? = inconclusive; - = no result shown.

SMILES	tim10-1 inh	SKKanGAS inh	tim23-1 inh	PfHsp90 yeast 2	TIM10 inh	EBI2 block
CCOC(=O)c1ccc(N2C(=O)CC(N3CCC(O)(c4ccc(Br)cc4)CC3)C2=O)cc1 (stereo not drawn)	0	0	0	96	0	0
COC(=O)c1sc(-c2ccc(C(C)(C)C)cc2)cc1NC(=O)c1ccccc1C(=O)O	0	54.0	0	0	0	0
Cc1ccc(CN2CC(C(=O)Nc3nnc(SCc4c(Cl)cccc4Cl)s3)CC2=O)cc1 (stereo not drawn)	0	79	0	0	0	0
c1ccc2sc(Nc3nc4cc5c(cc4s3)OCO5)nc2c1	0	0	0	0	0	0
Fc1ccc2nc(Nc3nc4cc5c(cc4s3)OCO5)sc2c1	0	60	0	0	0	0
Cc1cccnc1C(NC(=O)C1CCN(CCOc2ccc(F)cc2)CC1)c1ccc(Cl)cc1 (stereo not drawn)	-	-	-	-	-	0
COc1ccc(C(=O)N2CCC3(CC2)NCCc2[nH]cnc23)cc1	0	0	0	0	0	0
Cc1ccc(C)c(S(=O)(=O)N2CCN(CC(=O)Nc3ccc4c(c3)OCCO4)CC2)c1	0	0	0	-	0	0
CC(=NNC(=S)N1CCN(c2ccccn2)CC1)c1nccs1	-	-	-	142	-	0
CCCCNc1c(-c2cccc(SC3CCCCC3)c2)nc2ccc(Cl)cn12	0	0	0	0	0	0
CCCCN(CC)S(=O)(=O)c1ccc(C(=O)Nc2nnc(-c3cccs3)o2)cc1	0	97.9	0	-	0	-
C[C@H](NC(=O)C1CCN(C(=O)[C@H](Cc2ccccc2)NC(=O)OC(C)(C)C)CC1)C(=O)O	0	0	0	0	0	0
Cc1c(NC(=O)COC(=O)c2ccc(O)cc2)c(=O)n(-c2ccccc2)n1C	0	-	0	-	0	0
Cc1ccc2c(c1)=C(c1sc(N(C)c3ccc(O)cc3)nc1O)C(=O)N=2	0	80	0	0	0	0
COC(=O)c1sc(N2C(=O)C(O)=C(C(=O)c3ccc(C)o3)C2c2ccc([N+](=O)[O-])cc2)nc1C (stereo not drawn)	0	63.2	0	0	0	0
N=C1S/C(=C\c2ccco2)C(=O)N1c1ccc2c(c1)OCO2	0	0	0	0	0	0
CS(=O)(=O)N1CCC(C(=O)N2CCN(C(c3ccccc3)c3ccccc3)CC2)CC1	0	0	0	0	0	0
COCCCNC1=C(Cl)C(=O)c2ccccc2C1=O	0	0	0	0	0	0
CC[C@H]1OC(=O)C[C@@H](O)[C@H](C)[C@@H](O[C@@H]2O[C@H](C)C[C@H](N(C)C)[C@H]2O)[C@@H](CC=O)C[C@@H](C)C(=O)C=C[C@]2(C)O[C@H]2[C@@H]1C	-	111	-	-	-	-
O=C(NCc1nc(-c2ccc(C(F)(F)F)cc2)no1)Nc1cc(Cl)cc(Cl)c1	0	108.9	0	0	0	0
CN(C(=O)COC(=O)C1CSC2(C)CCC(=O)N12)c1ccccc1 (stereo not drawn)	0	0	0	0	0	0
COc1ccc(N=C2S/C(=C\c3ccc(OC(C)C(=O)O)c(OC)c3)C(=O)N2CCc2c[nH]c3ccccc23)cc1 (stereo not drawn)	0	?	0	0	0	0
O=C(O)c1ccccc1Nc1ccc([N+](=O)[O-])c2nonc12	0	0	0	0	0	0
COc1cc2c(c(Br)c1N)-c1cc(Br)c(N)cc1C2=O	-	-	-	-	-	0
Cc1ccc(C(=O)Nc2ccc(C(=O)NCC3CCCO3)cc2)cc1 (stereo not drawn)	0	0	0	0	0	0
SMILES	tim10-1 inh	SKKanGAS inh	tim23-1 inh	PfHsp90 yeast 2	TIM10 inh	EBI2 block
Cc1oc(-c2ccc(Cl)cc2)nc1CS(=O)CC(=O)NC1CCCCCC1 (stereo not drawn)	0	0	0	0	0	0
O=[N+]([O-])c1cc(S(=O)(=O)Nc2ccccc2)ccc1N1CCN(c2ccccc2)CC1	0	50	0	0	0	0
O=C(Nc1nnc(-c2ccccc2)o1)c1ccc(Cl)cc1	0	92	0	0	0	0
COc1ccc(NC(=S)Nc2ccc3snnc3c2)cc1	0	0	0	109	0	0
COc1cccc(-c2nnc(Nc3nc4c(F)cccc4s3)o2)c1	0	68	0	0	0	0
COC(=O)c1sc(-c2ccc(C(C)(C)C)cc2)cc1NC(=O)CSCC(=O)O	0	57.3	0	0	0	0
COCCNC(=O)c1ccc(CN2CCC(Cc3ccccc3)CC2)cc1	0	0	0	0	0	0
CS(=O)(=O)c1ccc(C(=O)OCC(=O)NC23CC4CC(CC(C4)C2)C3)cc1[N+](=O)[O-]	0	0	0	0	0	64.6
Cc1cc(NS(=O)(=O)c2ccc(NC(=O)CSc3nc4sc(C)c(C)c4c(=O)[nH]3)cc2)no1	0	54	0	0	0	0
O=C1c2ccccc2NC(c2cccc(O)c2)N1Cc1ccco1 (stereo not drawn)	0	0	0	0	0	0
CC(C)c1ccc(NC2CCCN(C(=O)c3ccsc3)C2)cc1 (stereo not drawn)	0	0	0	0	0	0
COc1ccccc1-c1ccc(Nc2ccc(C(=O)N3CCOCC3)cc2)nn1	0	-	0	0	0	0
Cc1nn(CC(=O)NC2C(=O)N3C(C(=O)O)=C(CSc4nnnn4C)CSC23)cc1Br (stereo not drawn)	0	108.6	0	0	0	0
Cc1cc(C(F)(F)F)c2c(n1)sc1c(O)cc(=O)[nH]c12	0	50	0	0	0	0
CC1(C)N=C(N)NC(Nc2ccccc2)=N1	0	63.6	0	0	0	0
O=C(NNC(=O)c1cc(-c2ccc(Cl)cc2)nc2ccccc12)c1csc(N2CCOCC2)n1	0	60	0	-	0	0
CC(C)Cc1csc(NC(=O)c2ccc(Br)cc2)c1C(=O)O	0	70	0	0	0	0
CNNC(=S)NC1CC2CC1C1C=CCC21 (stereo not drawn)	0	0	0	0	0	0
O=C(Nc1cccc(-c2cccc(F)c2)c1)C1CCN(Cc2ccc(CO)o2)CC1	0	0	0	0	0	0
Cc1nn(-c2ccc(F)cc2F)c(=O)c2noc(C)c12	0	0	0	0	0	0
O=C(O)c1ccc2c3c(ncnc13)-c1ccccc1C2=O	0	59	0	-	0	-
O=C(Cc1ccc(S(=O)(=O)N2CCCC2)s1)Nc1nc2c(s1)CCCC2	0	62	0	-	0	0
C=C1C(=O)C23CCC4C(C)(C(=O)OC)CCCC4(C)C2CCC1(O)C3 (stereo not drawn)	-	-	-	104	-	78
O=C1C=C(O)c2c(O)cc(O)c(O)c2C1=O	0	0	0	0	0	0
CCCN(C(=O)C(=O)Nc1ccc2nc3n(c(=O)c2c1)CCCCC3)c1ccc(OCC)cc1	0	0	0	0	0	0
SMILES	tim10-1 inh	SKKanGAS inh	tim23-1 inh	PfHsp90 yeast 2	TIM10 inh	EBI2 block
COC(=O)[C@@H]1C[C@H]2CC[C@H](O)C[C@H]2N1Cc1ccc(C(F)(F)F)cc1	0	0	0	0	0	0
O=S(=O)(/C=C/c1ccccc1)NC1CCCCCCC1	0	0	0	88	0	0
CCCNC(=O)c1cc(C2CCCN(C(=O)c3ccccc3)C2)on1 (stereo not drawn)	-	-	-	-	-	0
CC(C)(O)c1[nH]c2ccc(C(F)(F)F)cc2c1C(C)(C)O	0	0	0	0	0	0
O=c1c(Cl)c(NCc2ccccc2)cnn1C12CC3CC(CC(C3)C1)C2	0	0	0	0	0	0
Cc1ccc(OC/C(=N\O)C(C)(C)C)c([N+](=O)[O-])c1	0	0	0	0	0	0
COc1ccc(-n2nnnc2S(=O)(=O)CC(=O)N2CCCCC2)cc1	0	-	0	0	0	43
